Results on 18 compounds are retold here after ChEMBL document CHEMBL2218924, “A broad activity screen in support of a chemogenomic map for kinase signalling research and drug discovery” (Biochem J, 2013).

A word on the residual activity: it is the signal under treatment as a percentage of the control signal.

The structures appear in SMILES notation.

The target in experiment [1] is Serine/threonine-protein kinase WNK3 (Homo sapiens) (UniProt Q9BYP7). The conditions noted are these: at 1 µM.
The target is the same in experiment [2]. As to conditions: at 10 µM; call rule not given here.
Experiment [3] addresses Tyrosine-protein kinase Yes (Homo sapiens) (UniProt P07947). As to conditions: at 1 µM.
Experiment [4] has the same target. As to conditions: at 10 µM.
The target of experiment [5] is T1, Tyrosine-protein kinase ZAP-70 (Homo sapiens) (UniProt P43403).
T1 sequence (whole entry): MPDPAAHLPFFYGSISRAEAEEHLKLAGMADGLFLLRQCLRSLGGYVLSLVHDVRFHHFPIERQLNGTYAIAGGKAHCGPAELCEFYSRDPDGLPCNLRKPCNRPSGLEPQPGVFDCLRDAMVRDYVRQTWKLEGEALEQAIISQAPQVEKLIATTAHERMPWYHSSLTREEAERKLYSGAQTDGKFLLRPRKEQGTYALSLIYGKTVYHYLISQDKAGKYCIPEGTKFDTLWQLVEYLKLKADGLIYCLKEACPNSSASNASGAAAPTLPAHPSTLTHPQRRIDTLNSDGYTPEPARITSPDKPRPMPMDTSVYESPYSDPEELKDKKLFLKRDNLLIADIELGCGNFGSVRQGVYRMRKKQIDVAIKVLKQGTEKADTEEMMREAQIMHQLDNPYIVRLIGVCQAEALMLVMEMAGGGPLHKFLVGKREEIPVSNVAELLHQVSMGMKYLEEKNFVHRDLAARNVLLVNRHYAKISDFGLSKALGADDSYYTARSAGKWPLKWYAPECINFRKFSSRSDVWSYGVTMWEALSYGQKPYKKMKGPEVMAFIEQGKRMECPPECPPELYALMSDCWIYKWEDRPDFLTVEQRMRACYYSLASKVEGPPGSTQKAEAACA
The conditions noted are these: at 1 µM.

Experiment [6] concerns the target Death-associated protein kinase 3 (Homo sapiens) (UniProt O43293). The conditions noted are these: at 1 µM.
Experiment [7] has the same target. The conditions noted are these: at 10 µM.
For experiment [8], the target named is RAF proto-oncogene serine/threonine-protein kinase (Homo sapiens) (UniProt P04049). The conditions noted are these: at 1 µM.
Experiment [9] shares this target. The conditions noted are these: at 10 µM.
The target in experiment [10] is Serine/threonine-protein kinase WNK2 (Homo sapiens) (UniProt Q9Y3S1). As to conditions: at 10 µM.
Sequence of Serine/threonine-protein kinase WNK2 (Homo sapiens) (Q9Y3S1 whole entry): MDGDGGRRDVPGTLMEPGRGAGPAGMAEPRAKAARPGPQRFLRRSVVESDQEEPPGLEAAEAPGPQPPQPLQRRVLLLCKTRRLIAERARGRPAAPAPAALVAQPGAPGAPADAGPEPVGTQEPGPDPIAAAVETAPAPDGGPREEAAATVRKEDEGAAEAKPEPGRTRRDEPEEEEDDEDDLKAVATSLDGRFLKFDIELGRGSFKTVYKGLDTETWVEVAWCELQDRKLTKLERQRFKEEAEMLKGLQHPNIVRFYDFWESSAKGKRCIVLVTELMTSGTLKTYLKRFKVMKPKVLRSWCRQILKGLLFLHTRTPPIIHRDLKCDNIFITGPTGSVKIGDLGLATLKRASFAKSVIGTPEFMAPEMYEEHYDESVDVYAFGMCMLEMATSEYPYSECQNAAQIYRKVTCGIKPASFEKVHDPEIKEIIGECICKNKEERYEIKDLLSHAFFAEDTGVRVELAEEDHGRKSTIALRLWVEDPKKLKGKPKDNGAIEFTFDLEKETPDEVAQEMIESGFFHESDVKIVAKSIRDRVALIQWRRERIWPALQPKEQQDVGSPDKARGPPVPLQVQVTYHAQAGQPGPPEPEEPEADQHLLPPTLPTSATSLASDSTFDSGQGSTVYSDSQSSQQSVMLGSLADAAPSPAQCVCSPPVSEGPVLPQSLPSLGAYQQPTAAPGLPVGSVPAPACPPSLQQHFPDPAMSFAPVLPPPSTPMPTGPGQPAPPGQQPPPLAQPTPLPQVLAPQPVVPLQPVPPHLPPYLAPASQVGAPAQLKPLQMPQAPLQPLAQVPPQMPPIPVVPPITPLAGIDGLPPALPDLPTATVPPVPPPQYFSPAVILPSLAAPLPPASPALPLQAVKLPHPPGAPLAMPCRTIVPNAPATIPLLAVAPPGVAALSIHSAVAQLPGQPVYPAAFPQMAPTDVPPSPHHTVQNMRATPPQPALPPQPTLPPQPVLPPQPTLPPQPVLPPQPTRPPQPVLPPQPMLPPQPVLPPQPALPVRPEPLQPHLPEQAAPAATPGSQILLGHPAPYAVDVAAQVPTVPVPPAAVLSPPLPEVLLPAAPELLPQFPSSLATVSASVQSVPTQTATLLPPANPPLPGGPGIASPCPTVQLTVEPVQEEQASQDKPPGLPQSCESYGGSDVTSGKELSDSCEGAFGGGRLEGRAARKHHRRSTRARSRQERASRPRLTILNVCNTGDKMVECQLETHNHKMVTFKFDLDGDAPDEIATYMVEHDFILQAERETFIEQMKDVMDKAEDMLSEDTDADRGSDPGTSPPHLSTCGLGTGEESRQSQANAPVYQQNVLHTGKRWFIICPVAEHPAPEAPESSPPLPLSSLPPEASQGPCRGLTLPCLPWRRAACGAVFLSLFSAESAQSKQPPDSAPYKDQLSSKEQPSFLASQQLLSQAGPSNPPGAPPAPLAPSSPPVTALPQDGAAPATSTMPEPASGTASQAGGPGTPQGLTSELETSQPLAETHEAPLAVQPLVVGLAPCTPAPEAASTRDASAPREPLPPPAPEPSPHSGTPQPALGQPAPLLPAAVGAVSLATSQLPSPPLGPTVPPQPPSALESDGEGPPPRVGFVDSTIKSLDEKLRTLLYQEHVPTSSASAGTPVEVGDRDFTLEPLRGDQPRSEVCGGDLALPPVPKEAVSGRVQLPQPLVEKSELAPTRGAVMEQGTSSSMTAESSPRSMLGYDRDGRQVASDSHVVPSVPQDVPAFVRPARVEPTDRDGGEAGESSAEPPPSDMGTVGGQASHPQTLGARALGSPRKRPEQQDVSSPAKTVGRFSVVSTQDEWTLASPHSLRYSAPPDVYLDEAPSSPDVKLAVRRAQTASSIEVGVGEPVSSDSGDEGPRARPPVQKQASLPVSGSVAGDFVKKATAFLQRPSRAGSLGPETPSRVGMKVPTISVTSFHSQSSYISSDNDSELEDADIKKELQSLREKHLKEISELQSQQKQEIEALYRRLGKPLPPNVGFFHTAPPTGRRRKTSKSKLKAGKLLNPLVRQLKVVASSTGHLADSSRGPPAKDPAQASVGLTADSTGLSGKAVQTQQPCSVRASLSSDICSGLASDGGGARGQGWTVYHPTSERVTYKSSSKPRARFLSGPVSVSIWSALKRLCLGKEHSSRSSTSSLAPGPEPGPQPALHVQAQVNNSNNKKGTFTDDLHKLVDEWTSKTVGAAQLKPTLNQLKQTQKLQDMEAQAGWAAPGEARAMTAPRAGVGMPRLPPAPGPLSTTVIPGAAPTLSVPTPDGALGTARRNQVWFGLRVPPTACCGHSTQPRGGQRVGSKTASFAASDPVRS

Sequence of Death-associated protein kinase 3 (Homo sapiens) (O43293 whole entry, looked up): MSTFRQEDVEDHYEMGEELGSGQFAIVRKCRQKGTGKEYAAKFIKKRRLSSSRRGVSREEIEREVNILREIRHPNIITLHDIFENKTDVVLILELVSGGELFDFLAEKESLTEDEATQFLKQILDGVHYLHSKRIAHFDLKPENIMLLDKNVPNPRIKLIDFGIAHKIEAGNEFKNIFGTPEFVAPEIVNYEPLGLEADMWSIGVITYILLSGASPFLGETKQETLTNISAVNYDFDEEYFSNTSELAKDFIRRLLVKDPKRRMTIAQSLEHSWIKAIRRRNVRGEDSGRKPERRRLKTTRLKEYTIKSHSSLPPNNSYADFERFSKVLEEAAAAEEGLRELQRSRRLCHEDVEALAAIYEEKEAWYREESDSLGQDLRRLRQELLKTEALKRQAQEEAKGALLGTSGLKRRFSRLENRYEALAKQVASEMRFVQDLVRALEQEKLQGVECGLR
Sequence of Serine/threonine-protein kinase WNK3 (Homo sapiens) (Q9BYP7 whole entry): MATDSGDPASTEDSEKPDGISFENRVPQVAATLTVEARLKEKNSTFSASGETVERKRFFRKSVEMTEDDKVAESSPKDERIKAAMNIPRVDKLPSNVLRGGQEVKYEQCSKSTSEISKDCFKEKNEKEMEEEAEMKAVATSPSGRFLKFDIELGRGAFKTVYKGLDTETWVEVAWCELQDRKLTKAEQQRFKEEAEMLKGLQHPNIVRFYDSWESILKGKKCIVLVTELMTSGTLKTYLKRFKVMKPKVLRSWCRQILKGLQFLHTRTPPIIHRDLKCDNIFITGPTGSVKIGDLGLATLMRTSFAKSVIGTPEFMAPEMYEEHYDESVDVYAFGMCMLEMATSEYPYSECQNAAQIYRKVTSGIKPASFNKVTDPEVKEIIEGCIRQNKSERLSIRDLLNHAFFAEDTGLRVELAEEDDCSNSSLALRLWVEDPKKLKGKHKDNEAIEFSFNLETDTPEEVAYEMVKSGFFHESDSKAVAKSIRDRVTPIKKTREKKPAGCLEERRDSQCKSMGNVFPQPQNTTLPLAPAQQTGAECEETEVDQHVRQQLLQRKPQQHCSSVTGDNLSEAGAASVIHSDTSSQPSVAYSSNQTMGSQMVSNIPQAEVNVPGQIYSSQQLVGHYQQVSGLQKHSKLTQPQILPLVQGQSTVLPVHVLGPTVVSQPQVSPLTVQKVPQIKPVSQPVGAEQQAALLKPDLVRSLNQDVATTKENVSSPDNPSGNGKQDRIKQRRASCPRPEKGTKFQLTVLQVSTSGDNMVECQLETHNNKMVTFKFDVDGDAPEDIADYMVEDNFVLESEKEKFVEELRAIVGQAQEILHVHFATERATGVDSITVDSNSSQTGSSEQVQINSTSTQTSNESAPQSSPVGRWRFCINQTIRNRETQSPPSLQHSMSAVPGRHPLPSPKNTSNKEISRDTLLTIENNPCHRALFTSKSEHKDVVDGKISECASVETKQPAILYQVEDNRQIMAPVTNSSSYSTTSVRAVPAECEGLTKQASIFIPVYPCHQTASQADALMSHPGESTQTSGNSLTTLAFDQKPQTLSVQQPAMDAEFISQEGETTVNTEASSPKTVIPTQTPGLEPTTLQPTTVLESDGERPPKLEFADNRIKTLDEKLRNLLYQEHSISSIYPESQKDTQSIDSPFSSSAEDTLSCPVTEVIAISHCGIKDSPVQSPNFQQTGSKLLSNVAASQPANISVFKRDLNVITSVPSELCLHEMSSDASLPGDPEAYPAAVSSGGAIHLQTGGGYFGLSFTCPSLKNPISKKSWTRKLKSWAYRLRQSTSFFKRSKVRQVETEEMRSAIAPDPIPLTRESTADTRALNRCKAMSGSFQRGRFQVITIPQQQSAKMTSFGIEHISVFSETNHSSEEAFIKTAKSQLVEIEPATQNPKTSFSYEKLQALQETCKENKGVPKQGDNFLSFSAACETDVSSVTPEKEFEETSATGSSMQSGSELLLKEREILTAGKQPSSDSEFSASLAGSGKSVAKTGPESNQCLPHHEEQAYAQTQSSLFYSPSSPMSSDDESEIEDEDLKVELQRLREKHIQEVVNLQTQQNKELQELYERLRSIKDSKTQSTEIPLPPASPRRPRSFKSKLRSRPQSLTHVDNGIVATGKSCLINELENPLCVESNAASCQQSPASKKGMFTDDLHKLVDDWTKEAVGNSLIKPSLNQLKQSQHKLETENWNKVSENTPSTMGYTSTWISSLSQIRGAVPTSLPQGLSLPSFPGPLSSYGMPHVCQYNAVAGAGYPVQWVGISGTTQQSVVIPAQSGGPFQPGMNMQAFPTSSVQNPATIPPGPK
Sequence of Tyrosine-protein kinase Yes (Homo sapiens) (P07947 2-543 limits assumed): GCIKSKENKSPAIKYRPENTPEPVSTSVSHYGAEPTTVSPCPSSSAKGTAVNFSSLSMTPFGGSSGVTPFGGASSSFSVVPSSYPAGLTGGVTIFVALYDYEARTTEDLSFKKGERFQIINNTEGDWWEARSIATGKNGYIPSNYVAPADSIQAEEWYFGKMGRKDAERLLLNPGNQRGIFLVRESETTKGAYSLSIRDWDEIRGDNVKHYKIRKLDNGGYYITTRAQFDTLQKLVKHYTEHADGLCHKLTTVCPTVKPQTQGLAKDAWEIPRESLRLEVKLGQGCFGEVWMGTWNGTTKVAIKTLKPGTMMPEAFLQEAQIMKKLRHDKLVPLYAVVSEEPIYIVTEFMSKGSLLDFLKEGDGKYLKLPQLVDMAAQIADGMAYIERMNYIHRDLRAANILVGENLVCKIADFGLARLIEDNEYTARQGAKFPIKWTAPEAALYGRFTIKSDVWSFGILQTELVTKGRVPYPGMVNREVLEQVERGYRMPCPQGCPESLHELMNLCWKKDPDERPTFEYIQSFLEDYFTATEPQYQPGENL

`N#Cc1cnc2cnc(NCc3cccnc3)cc2c1Nc1ccc(F)c(Cl)c1`: the residual activity in experiment [1] is 97% (inactive); in experiment [2], 87%; in experiment [3], 9%; in experiment [4], 5%; in [5], 44%; in [6], 65%. The residual activity was found to be 48% in experiment [7], 77% in [8] and 91% in experiment [9].
As for `O=Nc1c(-c2c(O)[nH]c3ccccc23)[nH]c2ccccc12`, the residual activity in experiment [10] was 55%; in [1], 89% (inactive); in experiment [2], 60%; in [3] it was 17%; in experiment [4], 0%; in [5] it was 79%. Moreover, the residual activity in [6] stood at 81%; in [7], 37%; in experiment [8], 89%; in [9], 66%.
Regarding `O=C(Nc1cccc(Nc2cc(Nc3cccc(C(F)(F)F)c3)ncn2)c1)C1CC1`, the residual activity in [10] was 81%; in experiment [1], 95% (inactive); in [2], 85%; in experiment [3] it was 76%; in [4] it was 60%; in [5], 97%. Further, the residual activity in [6] was found to be 89%; in [7], 112%; in experiment [8], 91%; in experiment [9] it was 87%.
On to `CCN(CC)C(=O)c1ccc(Nc2nc(OCC3CCCCC3)c3nc[nH]c3n2)cc1`, for which the residual activity amounted to 48% in [10]; 13% in experiment [3]; 1% in experiment [4]; 65% in [7]; 62% in experiment [8]; 21% in experiment [9].
As for `N#CC(C#N)=C(N)/C(C#N)=C/c1ccc(O)cc1`, the residual activity in experiment [10] was 83%; in experiment [1] it was 96% (inactive); in experiment [2], 75%; in experiment [4], 93%; in experiment [5], 128%; in experiment [8] it was 92%. Also, the residual activity in experiment [9] was found to be 88%.
Regarding `Nc1nc(Nc2ccc(S(N)(=O)=O)cc2)nn1C(=S)Nc1c(F)cccc1F`, the residual activity in experiment [1] is 77% (inactive); in experiment [2], 64%; in experiment [3], 3%; in [4], 2%; in experiment [5], 124%; in experiment [6], 90%. Further, the residual activity in experiment [7] amounted to 78%; in [8], 82%; in experiment [9], 26%.
For the compound `Cc1ccc(S(=O)(=O)/C=C/C#N)cc1`, the residual activity is 95% in experiment [10]; 98% (inactive) in experiment [1]; 98% in experiment [2]; 123% in experiment [3]; 103% in [4]; 88% in experiment [6]. For the same compound, the residual activity in [7] was 93%; in [8], 91%; in experiment [9], 87%.
`COc1cc2ncnc(Nc3ccc(O)c(Br)c3)c2cc1OC`: the residual activity in [10] is 70%; in experiment [1] it was 87% (inactive); in [2] it was 77%; in experiment [3] it was 25%; in [4], 2%; in experiment [5] it was 144%. Also, the residual activity in experiment [6] was 83%; in [7] it was 58%; in experiment [8], 64%; in experiment [9] it was 38%.
As for `CC(=O)c1ccc(N2CCOCC2)cc1O`, the residual activity was 94% in experiment [10]; 104% (inactive) in [1]; 104% in experiment [2]; 84% in experiment [5]; 106% in experiment [6]; 97% in experiment [7]. The residual activity in experiment [8] was 83%; in [9], 97%.
Take `CO[C@H]1C[C@@H]2CC[C@@H](C)[C@@](O)(O2)C(=O)C(=O)N2CCCC[C@H]2C(=O)O[C@H]([C@H](C)C[C@@H]2CC[C@@H](O)[C@H](OC)C2)CC(=O)[C@H](C)/C=C(\C)[C@@H](O)[C@@H](OC)C(=O)[C@H](C)C[C@H](C)/C=C/C=C/C=C/1C`: the residual activity is 94% in experiment [10]; 107% (inactive) in experiment [1]; 111% in experiment [2]; 103% in experiment [3]; 104% in [5]; 116% in experiment [6]. In addition, the residual activity in [7] worked out at 141%; in [8] it was 73%; in experiment [9], 108%.
As for `CO[C@H]1[C@@H](OC)C[C@H](C)[C@@H](OC)C2=CC(=O)C=C(NC(=O)/C(C)=C/C=C/[C@H](OC)[C@@H](OC(N)=O)/C(C)=C/[C@@H]1C)C2=O`, the residual activity was 90% in experiment [10]; 112% (inactive) in experiment [1]; 106% in experiment [2]; 101% in [3]; 90% in [4]; 98% in experiment [5]. For the same compound, the residual activity was 108% in [6], 96% in [7], 93% in experiment [8] and 85% in [9].
`c1ccc(-c2n[nH]c3c2oc2ccccc23)cc1`: the residual activity in experiment [10] stood at 74%; in [3], 99%; in experiment [4] it was 67%; in [6], 94%; in [7], 100%; in experiment [8], 74%. Also, the residual activity in experiment [9] amounted to 85%.
In the case of `Ic1cccc(CSc2nnc(-c3ccncc3)o2)c1`, the residual activity in experiment [10] was 83%; in experiment [1] it was 89% (inactive); in [2] it was 89%; in experiment [3], 96%; in experiment [4], 84%; in [5], 101%. Further, the residual activity in experiment [6] came to 107%; in [7], 105%; in experiment [8], 77%; in experiment [9] it was 64%.
Regarding `Cc1cc(Nc2nc(-c3ccccc3)nc3ccccc23)n[nH]1`, the residual activity in [10] was 27%; in [1], 74% (inactive); in experiment [2], 31%; in experiment [3] it was 6%; in experiment [4], 1%; in experiment [5], 114%. Besides, the figures for the residual activity in experiment [6], in [7] and in experiment [9] were 46%, 13% and 62%, respectively.
On to `Cn1nc2c3c(cccc31)C(=O)c1ccccc1-2`, for which the residual activity in experiment [10] was 89%; in experiment [1] it was 95% (inactive); in experiment [2], 67%; in experiment [4], 95%; in experiment [5] it was 92%; in experiment [6] it was 77%. Moreover, the residual activity in [7] worked out at 82%; in experiment [8], 80%; in [9], 72%.
Turning to `Cc1cccc(-c2[nH]c(C(C)(C)C)nc2-c2ccc3c(c2)OCO3)n1`, the residual activity in [10] is 84%; in experiment [1], 89% (inactive); in experiment [2], 89%; in experiment [3] it was 103%; in [4], 44%; in experiment [8] it was 82%. For the same compound, the residual activity in experiment [9] amounted to 71%.
Consider `COc1ccc(C(=O)Nc2sc3c(c2C(N)=O)CCCC3)cc1OC`, for which the residual activity in [10] was 84%; in experiment [1], 101% (inactive); in experiment [2] it was 94%; in [3] it was 106%; in experiment [4], 90%; in [5], 103%. In addition, the residual activity stood at 76% in experiment [6], 106% in experiment [7], 87% in experiment [8] and 94% in experiment [9].
As to `c1ccc(-c2n[nH]cc2-c2ccnc3ccccc23)nc1`, the residual activity in [10] was 88%; in experiment [1] it was 97% (inactive); in experiment [2], 91%; in experiment [3], 98%; in experiment [4], 53%; in [7], 96%. Also, the figures for the residual activity in experiment [8] and in experiment [9] were 81% and 51%, respectively.
